Common to all, as to test: universal protein binding microarray (PBM); transcription factors of Arabidopsis thaliana; high values mean tight binding
In one test the target is T1, GST-ANAC092(1-176) (Arabidopsis thaliana, UniProt Q9FKA0 1-176).
T1 sequence: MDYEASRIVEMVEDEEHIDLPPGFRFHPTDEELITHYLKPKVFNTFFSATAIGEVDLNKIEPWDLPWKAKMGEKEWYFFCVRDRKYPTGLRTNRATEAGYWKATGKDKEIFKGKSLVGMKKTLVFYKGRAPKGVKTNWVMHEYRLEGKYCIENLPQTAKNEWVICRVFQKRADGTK
As to conditions: protein: recombinant; tags: GST; chain copies: 2; dsDNA, one strand shown. An outline of the steps: (§1)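 For zinc-finger proteins, zinc acetate was added while GST-tagged NAC-domain, full-length or DNA-binding-domain proteins were induced in cells. Purification used glutathione–Sepharose 4B, and quantification used A280 or anti-GST western blot. Custom all-10-mer Agilent 4 × 180K arrays, made double-stranded by primer extension, each received a protein at 200 to 500 nM final in duplicate. Scoring covered gapped and ungapped 8-mers, with binding given as the normalised enrichment score (E-score).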

In a further test the target is GST-NTL6(1-168) (Arabidopsis thaliana, UniProt Q9SCK6 1-168). To be noted: protein: recombinant; tags: GST; chain copies: 2; dsDNA, one strand shown. The procedure, abridged: as §1
A further test concerns the target T2, GST-ANAC019 NAC domain (Arabidopsis thaliana, UniProt Q9C932 14-162).
T2 sequence: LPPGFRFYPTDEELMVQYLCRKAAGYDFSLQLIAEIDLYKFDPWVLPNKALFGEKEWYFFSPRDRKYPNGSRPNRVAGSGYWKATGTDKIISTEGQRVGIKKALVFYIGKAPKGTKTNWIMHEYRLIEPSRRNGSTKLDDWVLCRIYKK
As to conditions: protein: recombinant; tags: GST; chain copies: 2; dsDNA, one strand shown. An outline of the steps: as §1

In the next test the target is T3, GST-ATAF1 NAC domain (Arabidopsis thaliana, UniProt Q39013 7-158).
T3 sequence: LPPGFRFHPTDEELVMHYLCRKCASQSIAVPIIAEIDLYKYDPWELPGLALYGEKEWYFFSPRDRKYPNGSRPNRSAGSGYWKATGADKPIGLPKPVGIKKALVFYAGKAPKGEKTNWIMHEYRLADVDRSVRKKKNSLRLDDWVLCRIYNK
As to conditions: protein: recombinant; tags: GST; chain copies: 2; dsDNA, one strand shown. An outline of the steps:
as §1

The target in the next test is T4, GST-NAP(1-166) (Arabidopsis thaliana, UniProt O49255 1-166).
T4 sequence: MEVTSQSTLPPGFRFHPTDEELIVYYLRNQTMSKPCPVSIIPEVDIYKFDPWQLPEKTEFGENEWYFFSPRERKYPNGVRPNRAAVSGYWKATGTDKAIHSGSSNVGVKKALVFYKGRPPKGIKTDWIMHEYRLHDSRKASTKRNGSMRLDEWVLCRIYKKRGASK
To be noted: protein: recombinant; tags: GST; chain copies: 2; dsDNA, one strand shown. An outline of the steps:
as §1

The next test deals with T5, GST-NST2(1-184) (Arabidopsis thaliana, UniProt Q9M274 1-184).
T5 sequence: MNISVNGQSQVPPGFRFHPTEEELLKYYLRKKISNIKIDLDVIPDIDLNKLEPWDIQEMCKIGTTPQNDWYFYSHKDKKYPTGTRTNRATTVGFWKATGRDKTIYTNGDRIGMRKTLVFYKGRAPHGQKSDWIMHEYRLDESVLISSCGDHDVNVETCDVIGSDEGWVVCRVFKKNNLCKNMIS
As to conditions: protein: recombinant; tags: GST; chain copies: 2; dsDNA, one strand shown. The procedure, abridged: as §1

For another test, the target named is T6, GST-VND3 NAC domain (Arabidopsis thaliana, UniProt Q9FH59 12-162).
T6 sequence: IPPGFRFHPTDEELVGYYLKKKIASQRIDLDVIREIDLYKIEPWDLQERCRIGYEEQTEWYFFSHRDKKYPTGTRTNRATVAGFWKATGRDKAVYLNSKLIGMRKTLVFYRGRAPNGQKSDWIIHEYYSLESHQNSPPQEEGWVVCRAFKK
As to conditions: protein: recombinant; tags: GST; chain copies: 2; dsDNA, one strand shown. An outline of the steps:
as §1

The target of another test is T7, GST-VND7 NAC domain (Arabidopsis thaliana, UniProt Q9C8W9 9-158).
T7 sequence: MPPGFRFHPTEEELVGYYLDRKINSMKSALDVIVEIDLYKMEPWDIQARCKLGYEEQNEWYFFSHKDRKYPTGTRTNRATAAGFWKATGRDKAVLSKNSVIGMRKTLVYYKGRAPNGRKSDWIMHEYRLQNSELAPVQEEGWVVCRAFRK
To be noted: protein: recombinant; tags: GST; chain copies: 2; dsDNA, one strand shown. An outline of the steps: as §1

The next test addresses GST-WRKY1(266-371) (Arabidopsis thaliana, UniProt Q9SI37 266-371). To be noted: protein: recombinant; tags: GST; dsDNA, one strand shown. An outline of the steps: as §1
Another test addresses T8, GST-ANAC055(1-171) (Arabidopsis thaliana, UniProt Q9LDY8 1-171).
T8 sequence: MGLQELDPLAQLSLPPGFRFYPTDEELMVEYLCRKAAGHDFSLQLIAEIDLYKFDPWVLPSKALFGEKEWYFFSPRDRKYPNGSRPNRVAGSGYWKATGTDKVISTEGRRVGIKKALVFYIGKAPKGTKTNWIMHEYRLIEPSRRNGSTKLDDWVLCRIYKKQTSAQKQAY
As to conditions: protein: recombinant; tags: GST; chain copies: 2; dsDNA, one strand shown. An outline of the steps: as §1

In test [1] the target is T9, GST-ANAC092(1-285) full length (Arabidopsis thaliana, UniProt Q9FKA0 1-285).
T9 sequence: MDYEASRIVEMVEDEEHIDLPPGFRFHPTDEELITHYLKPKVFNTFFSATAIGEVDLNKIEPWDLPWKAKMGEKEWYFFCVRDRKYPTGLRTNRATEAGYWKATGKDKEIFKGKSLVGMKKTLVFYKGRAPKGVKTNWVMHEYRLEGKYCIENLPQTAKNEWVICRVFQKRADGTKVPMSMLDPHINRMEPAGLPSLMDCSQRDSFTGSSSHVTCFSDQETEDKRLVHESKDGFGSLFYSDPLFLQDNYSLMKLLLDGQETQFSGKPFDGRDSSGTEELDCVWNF
As to conditions: protein: recombinant; tags: GST; chain copies: 2; dsDNA, one strand shown. The procedure, abridged:
as §1

For a further test, the target named is T10, GST-SND1(1-203) (Arabidopsis thaliana, UniProt Q9LPI7 1-203).
T10 sequence: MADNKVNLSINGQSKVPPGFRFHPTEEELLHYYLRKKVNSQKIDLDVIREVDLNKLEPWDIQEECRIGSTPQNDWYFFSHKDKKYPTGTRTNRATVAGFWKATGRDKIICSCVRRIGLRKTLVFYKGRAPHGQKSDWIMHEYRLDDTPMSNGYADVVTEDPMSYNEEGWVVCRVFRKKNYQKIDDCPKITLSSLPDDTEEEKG
To be noted: protein: recombinant; tags: GST; chain copies: 2; dsDNA, one strand shown. An outline of the steps: as §1

A further test has as its target T11, GST-NTL8 NAC domain (Arabidopsis thaliana, UniProt Q9XIN7 14-156).
T11 sequence: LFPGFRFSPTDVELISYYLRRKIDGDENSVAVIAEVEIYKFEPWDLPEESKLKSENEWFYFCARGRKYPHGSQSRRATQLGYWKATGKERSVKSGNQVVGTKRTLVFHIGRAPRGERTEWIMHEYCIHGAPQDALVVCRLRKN
To be noted: protein: recombinant; tags: GST; chain copies: 2; dsDNA, one strand shown. An outline of the steps: as §1

Sequence of GST-WRKY1(266-371) (Q9SI37 266-371): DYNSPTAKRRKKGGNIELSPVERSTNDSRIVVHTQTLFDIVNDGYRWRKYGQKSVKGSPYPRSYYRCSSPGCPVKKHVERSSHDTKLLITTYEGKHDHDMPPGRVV
Sequence of GST-NTL6(1-168) (Q9SCK6 1-168): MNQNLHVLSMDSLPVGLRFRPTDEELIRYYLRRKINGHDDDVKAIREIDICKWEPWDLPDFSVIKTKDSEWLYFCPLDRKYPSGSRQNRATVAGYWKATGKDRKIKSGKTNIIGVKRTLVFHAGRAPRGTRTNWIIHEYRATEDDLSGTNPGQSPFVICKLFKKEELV

Take AAGTCAAA: the binding signal with GST-ANAC092(1-176) was 0.0569 E-score; in the test with GST-NTL6(1-168), 0.135 E-score; with GST-ANAC019 NAC domain, 0.084 E-score; in the test with GST-ATAF1 NAC domain, 0.16 E-score; in the test with GST-NAP(1-166), 0.102 E-score; with GST-NST2(1-184) it was 0.0885 E-score. Besides, the figures for the binding signal with GST-VND3 NAC domain, with GST-VND7 NAC domain and with GST-WRKY1(266-371) were 0.0889 E-score, 0.106 E-score and 0.488 E-score, respectively.

For the sequence ACGCCACC, the binding signal was 0.456 E-score in the test with GST-ANAC092(1-176); 0.145 E-score with GST-ANAC019 NAC domain; 0.0815 E-score in the test with GST-ANAC055(1-171); 0.262 E-score with GST-ATAF1 NAC domain; 0.472 E-score in test [1]; 0.0741 E-score in the test with GST-NAP(1-166). Besides, the binding signal worked out at 0.276 E-score with GST-NST2(1-184) and 0.408 E-score with GST-SND1(1-203).

Take AAGACCAA: the binding signal came out at 0.18 E-score with GST-NTL6(1-168); 0.0878 E-score with GST-ANAC019 NAC domain; 0.172 E-score in the test with GST-ANAC055(1-171); 0.105 E-score with GST-ATAF1 NAC domain; 0.124 E-score in [1]; 0.18 E-score with GST-NST2(1-184). Further, the binding signal with GST-VND3 NAC domain is 0.151 E-score; with GST-VND7 NAC domain, 0.124 E-score; with GST-WRKY1(266-371), 0.42 E-score.

ACACGACT: the binding signal in the test with GST-ANAC092(1-176) was determined as 0.104 E-score; with GST-ANAC019 NAC domain, 0.411 E-score; with GST-ANAC055(1-171), 0.364 E-score; in the test with GST-ATAF1 NAC domain, 0.336 E-score; in [1], 0.171 E-score; with GST-NAP(1-166), 0.179 E-score. Also, the binding signal with GST-NST2(1-184) amounted to 0.19 E-score; with GST-VND3 NAC domain, 0.309 E-score; with GST-VND7 NAC domain it was 0.265 E-score; with GST-WRKY1(266-371), 0.312 E-score.

Regarding TACGCGAA, the binding signal with GST-ANAC092(1-176) was determined as 0.268 E-score; with GST-ANAC055(1-171), 0.0984 E-score; with GST-ATAF1 NAC domain it was 0.119 E-score; in [1] it was 0.368 E-score; in the test with GST-NAP(1-166), 0.0761 E-score; in the test with GST-NST2(1-184) it was 0.185 E-score. For the same sequence, the binding signal with GST-SND1(1-203) was determined as 0.416 E-score.

As for ACGCGATC, the binding signal with GST-ANAC092(1-176) came out at 0.314 E-score; in [1] it was 0.402 E-score; with GST-NAP(1-166), 0.116 E-score; with GST-NST2(1-184), 0.198 E-score; with GST-SND1(1-203), 0.364 E-score.

In the case of ACGGCAGT, the binding signal worked out at 0.207 E-score with GST-ANAC092(1-176); 0.418 E-score in the test with GST-ANAC019 NAC domain; 0.311 E-score with GST-ANAC055(1-171); 0.212 E-score with GST-ATAF1 NAC domain; 0.263 E-score in test [1]; 0.0813 E-score in the test with GST-NAP(1-166). In addition, the binding signal in the test with GST-NST2(1-184) came out at 0.138 E-score; in the test with GST-VND3 NAC domain, 0.342 E-score; with GST-VND7 NAC domain it was 0.238 E-score; with GST-WRKY1(266-371) it was 0.0779 E-score.

For the sequence CACGCGAA, the binding signal stood at 0.343 E-score with GST-ANAC092(1-176); 0.17 E-score with GST-NTL6(1-168); 0.0997 E-score with GST-ANAC055(1-171); 0.402 E-score in [1]; 0.188 E-score with GST-NST2(1-184); 0.0576 E-score in the test with GST-NTL8 NAC domain. Further, the binding signal in the test with GST-SND1(1-203) amounted to 0.213 E-score.

ATTGACCA: the binding signal was 0.0698 E-score with GST-ANAC092(1-176); 0.072 E-score with GST-ANAC055(1-171); 0.107 E-score in the test with GST-ATAF1 NAC domain; 0.0788 E-score in test [1]; 0.163 E-score with GST-NTL8 NAC domain; 0.129 E-score with GST-VND3 NAC domain. Also, the figures for the binding signal in the test with GST-VND7 NAC domain and with GST-WRKY1(266-371) were 0.0794 E-score and 0.482 E-score, respectively.

Regarding AAAGGTAA, the binding signal in the test with GST-NTL6(1-168) is 0.262 E-score; in the test with GST-ANAC055(1-171), 0.192 E-score; in [1], 0.0772 E-score; with GST-NAP(1-166), 0.0527 E-score; with GST-NST2(1-184), 0.199 E-score; with GST-NTL8 NAC domain, 0.402 E-score. Also, the binding signal with GST-SND1(1-203) was 0.124 E-score.

For GTCAATCA, the binding signal with GST-ANAC019 NAC domain was 0.0668 E-score; in the test with GST-ANAC055(1-171) it was 0.0807 E-score; in test [1], 0.169 E-score; with GST-NST2(1-184), 0.0647 E-score; with GST-NTL8 NAC domain, 0.0888 E-score; with GST-VND3 NAC domain it was 0.132 E-score. Besides, the figures for the binding signal with GST-VND7 NAC domain and with GST-WRKY1(266-371) were 0.114 E-score and 0.435 E-score, respectively.
